Data: the supplement of paper PMC10849652
The full data set covers some 8,800 targets. This sample favours those with a hit. About 0.5% of all pairs of compound and target were hits.

Columns and labels:
Experiment in all cases: log2 fold change, soluble protein after heating vs DMSO (PISA); higher = thermal stabilisation; K562 lysate, 10 uM; active = over 0.2 and 3.5 SD of the protein, either way, in both replicates (recomputed)
[1] = compound: C1=CC=C(C=C1)[C@H](COC2=CC3=C(C=C2)NC(=O)N3)NC(=O)C4=CC=CN(C4=O)CC5=CC(=C(C=C5)F)F
Outline: (§1)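 Following dounce homogenisation of K562 pellets in PBS pH 7.4 with 1 mM MgCl2, crude extract at 1 mg/mL protein was incubated for 30 min with 10 μM compound. Aliquots were then heated for 3 min over 48°C-58°C and pooled, NP-40 was added to 0.5% at 4°C, and soluble protein was recovered as the supernatant at 21,000xg for 90 min. Channel-sum-equalised TMTpro 16plex LC-MS/MS quantified this protein. Each value, from duplicates, is a log-two fold change in thermal stability relative to solvent controls.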

[2] = compound: CC1=C(SC2=C1C(=N[C@H](C3=NN=C(N32)C)CC(=O)N)C4=CC=C(C=C4)Cl)C
Outline: as §1

[3] = compound: CC1=C2C(=CC=C1)N=C(N(C2=O)C3=CC=CC=C3C)CN4C=NC5=C(N=CN=C54)N
Outline: as §1

[4] = compound: Cc1sc2c(c1C)C(c1ccc(Cl)cc1)=N[C@@H](CC(=O)OC(C)(C)C)c1nnc(C)n1-2
Outline: as §1

[5] = compound: c1ccc([C@@H]2C[C@H]2NC2CCNCC2)cc1
Outline: as §1

Measured: log2 fold change

WRN (UniProt Q14191)
inactive: [1] 0.006 | [2] -0.017 | [3] 0.009 | [4] 0.01 | [5] 0.006

VTN (UniProt P04004)
inactive: [1] -0.009 | [2] -0.039 | [3] -0.094 | [4] -0.053 | [5] -0.222

UNC13D (UniProt Q70J99)
inactive: [1] -0.032 | [2] 0.067 | [3] 0.044 | [4] 0.025 | [5] 0.024

ZC2HC1A (UniProt Q96GY0)
inactive: [1] 0.059 | [2] -0.046 | [3] -0.018 | [4] 0.106 | [5] -0.058

YDJC (UniProt A8MPS7)
inactive: [1] 0.001 | [2] -0.012 | [3] -0.003 | [4] 0.012 | [5] 0.018

ZMYM2 (UniProt Q9UBW7)
inactive: [1] 0.105 | [2] 0.07 | [3] 0.062 | [4] 0.015 | [5] 0.183

VPS35L (UniProt Q7Z3J2)
Sequence of UniProt Q7Z3J2 (Q7Z3J2 whole entry, looked up): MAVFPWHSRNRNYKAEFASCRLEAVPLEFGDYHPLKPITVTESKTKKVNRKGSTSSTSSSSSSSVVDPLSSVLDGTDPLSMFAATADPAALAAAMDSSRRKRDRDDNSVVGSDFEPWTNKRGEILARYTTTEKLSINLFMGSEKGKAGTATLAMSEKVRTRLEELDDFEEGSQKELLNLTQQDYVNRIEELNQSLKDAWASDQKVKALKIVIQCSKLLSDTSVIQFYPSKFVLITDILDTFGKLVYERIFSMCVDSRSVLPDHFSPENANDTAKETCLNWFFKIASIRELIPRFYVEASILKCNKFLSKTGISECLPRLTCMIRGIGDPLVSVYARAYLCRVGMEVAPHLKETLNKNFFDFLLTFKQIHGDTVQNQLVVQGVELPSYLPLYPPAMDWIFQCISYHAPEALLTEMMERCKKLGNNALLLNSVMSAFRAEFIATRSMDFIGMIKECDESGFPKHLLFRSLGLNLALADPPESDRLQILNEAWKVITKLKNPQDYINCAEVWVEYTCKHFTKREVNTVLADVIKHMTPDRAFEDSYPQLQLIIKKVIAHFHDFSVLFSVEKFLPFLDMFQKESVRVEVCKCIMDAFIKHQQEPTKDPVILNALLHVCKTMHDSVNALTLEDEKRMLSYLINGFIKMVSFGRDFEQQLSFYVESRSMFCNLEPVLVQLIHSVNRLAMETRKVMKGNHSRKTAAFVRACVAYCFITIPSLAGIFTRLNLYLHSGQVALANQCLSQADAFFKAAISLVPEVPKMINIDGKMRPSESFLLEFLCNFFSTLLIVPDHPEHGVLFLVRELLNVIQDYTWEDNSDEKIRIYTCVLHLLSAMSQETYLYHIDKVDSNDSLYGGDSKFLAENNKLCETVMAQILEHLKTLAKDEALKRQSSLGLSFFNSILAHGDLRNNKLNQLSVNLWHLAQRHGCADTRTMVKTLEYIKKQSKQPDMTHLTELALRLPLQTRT
inactive: [1] 0.013 | [2] 0.004 | [3] 0.044 | [4] -0.032 | [5] 0.013

ULK3 isoform 4 (UniProt Q6PHR2)
inactive: [1] -0.015 | [2] 0.043 | [3] -0.117 | [4] -0.026 | [5] 0.125

VPS37B (UniProt Q9H9H4)
inactive: [1] 0.028 | [2] 0.039 | [3] 0.01 | [4] -0.01 | [5] 0.064

WDR36 (UniProt Q8NI36)
inactive: [1] 0.006 | [2] 0.001 | [3] 0.06 | [4] 0.025 | [5] 0.035

UTP18 (UniProt Q9Y5J1)
inactive: [1] 0.117 | [2] -0.005 | [3] -0.088 | [4] -0.013 | [5] 0.059

YES1 (UniProt P07947)
inactive: [1] -0.068 | [2] -0.099 | [3] 0.009 | [4] -0.045 | [5] 0

VPS54 (UniProt Q9P1Q0)
inactive: [1] -0.157 | [2] 0.136 | [3] 0.044 | [4] 0.053 | [5] -0.217

XPO1 (UniProt O14980)
inactive: [1] -0.024 | [2] 0.023 | [3] 0.012 | [4] 0.008 | [5] 0.023

ZC3H13 (UniProt Q5T200)
inactive: [1] -0.005 | [2] -0.039 | [3] 0.013 | [4] -0.061 | [5] 0.136

VPS11 (UniProt Q9H270)
inactive: [1] -0.018 | [2] -0.001 | [3] 0.044 | [4] 0.048 | [5] 0.029

WAC (UniProt Q9BTA9)
inactive: [1] -0.03 | [2] 0.056 | [3] -0.013 | [4] 0.041 | [5] 0.037

VRK2 (UniProt Q86Y07)
Sequence of UniProt Q86Y07 (Q86Y07 whole entry, looked up): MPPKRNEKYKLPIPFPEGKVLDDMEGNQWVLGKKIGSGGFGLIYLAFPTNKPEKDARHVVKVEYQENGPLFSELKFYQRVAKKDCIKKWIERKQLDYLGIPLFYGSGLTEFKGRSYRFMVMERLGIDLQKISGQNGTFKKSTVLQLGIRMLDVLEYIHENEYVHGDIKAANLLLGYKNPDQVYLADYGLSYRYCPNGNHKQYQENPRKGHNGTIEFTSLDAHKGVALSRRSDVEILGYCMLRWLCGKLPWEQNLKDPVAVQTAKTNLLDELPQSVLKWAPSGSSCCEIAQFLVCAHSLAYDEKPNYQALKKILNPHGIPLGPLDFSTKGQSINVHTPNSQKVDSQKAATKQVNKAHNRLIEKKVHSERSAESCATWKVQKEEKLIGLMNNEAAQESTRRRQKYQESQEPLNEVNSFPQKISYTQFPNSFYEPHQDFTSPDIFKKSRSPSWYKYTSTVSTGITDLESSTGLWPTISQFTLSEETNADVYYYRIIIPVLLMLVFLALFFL
inactive: [1] 0.004 | [2] 0 | [3] -0.242 | [4] -0.023 | [5] -0.018

XAB2 (UniProt Q9HCS7)
inactive: [1] -0.009 | [2] 0.05 | [3] 0 | [4] -0.018 | [5] 0.035

YEATS4 (UniProt O95619)
Sequence of UniProt O95619 (O95619 whole entry, looked up): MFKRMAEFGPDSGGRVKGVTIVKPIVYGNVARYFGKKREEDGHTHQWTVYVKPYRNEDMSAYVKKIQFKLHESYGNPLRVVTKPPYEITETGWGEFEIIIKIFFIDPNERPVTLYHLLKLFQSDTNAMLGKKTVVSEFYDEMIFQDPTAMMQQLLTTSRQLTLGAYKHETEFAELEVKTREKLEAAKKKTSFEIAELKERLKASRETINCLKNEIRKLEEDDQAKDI
inactive: [1] -0.014 | [2] 0.05 | [3] -0.029 | [4] 0.046 | [5] 0.25

ZBTB33 (UniProt Q86T24)
Sequence of UniProt Q86T24 (Q86T24 whole entry, looked up): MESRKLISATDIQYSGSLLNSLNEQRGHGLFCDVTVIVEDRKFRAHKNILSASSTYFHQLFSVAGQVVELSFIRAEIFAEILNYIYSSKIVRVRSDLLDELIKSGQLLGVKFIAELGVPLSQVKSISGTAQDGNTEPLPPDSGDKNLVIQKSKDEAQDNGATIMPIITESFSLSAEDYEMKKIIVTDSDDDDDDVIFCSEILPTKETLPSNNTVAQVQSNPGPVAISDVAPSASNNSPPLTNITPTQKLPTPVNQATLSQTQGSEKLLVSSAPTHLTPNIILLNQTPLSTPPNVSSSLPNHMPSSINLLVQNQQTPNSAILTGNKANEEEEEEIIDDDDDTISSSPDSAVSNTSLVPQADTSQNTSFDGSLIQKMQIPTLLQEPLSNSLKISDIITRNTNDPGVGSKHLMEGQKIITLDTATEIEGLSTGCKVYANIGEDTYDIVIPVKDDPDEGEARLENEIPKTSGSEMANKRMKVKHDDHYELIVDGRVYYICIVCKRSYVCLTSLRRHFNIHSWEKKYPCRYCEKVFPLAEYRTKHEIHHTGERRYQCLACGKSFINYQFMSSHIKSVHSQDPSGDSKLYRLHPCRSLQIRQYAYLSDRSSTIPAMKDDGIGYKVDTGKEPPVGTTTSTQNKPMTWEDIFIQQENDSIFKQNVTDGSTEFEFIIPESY
inactive: [1] 0.046 | [2] -0.082 | [3] 0.003 | [4] 0 | [5] -0.015

WDCP (UniProt Q9H6R7)
inactive: [1] 0.023 | [2] 0.068 | [3] -0.04 | [4] 0.049 | [5] 0.025

WRB (UniProt O00258)
Sequence of UniProt O00258 (O00258 whole entry, looked up): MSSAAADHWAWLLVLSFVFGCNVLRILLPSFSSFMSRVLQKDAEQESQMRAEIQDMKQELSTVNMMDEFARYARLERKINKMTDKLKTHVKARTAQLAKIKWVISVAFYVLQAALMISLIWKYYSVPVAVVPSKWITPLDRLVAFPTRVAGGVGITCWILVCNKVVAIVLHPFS
inactive: [1] 0.018 | [2] -0.021 | [3] -0.029 | [4] 0 | [5] -0.191

UNC45A (UniProt Q9H3U1)
inactive: [1] -0.036 | [2] -0.011 | [3] 0.036 | [4] 0.004 | [5] 0.039

ZHX1 (UniProt Q9UKY1)
inactive: [1] 0.016 | [2] 0.036 | [3] 0.022 | [4] -0.224 | [5] -0.22

ZC3HC1 (UniProt Q86WB0)
inactive: [1] 0.002 | [2] 0.045 | [3] 0.006 | [4] 0.019 | [5] 0.061

WDR6 (UniProt Q9NNW5)
inactive: [1] -0.001 | [2] 0.02 | [3] 0.008 | [4] -0.021 | [5] -0.013

USE1 (UniProt Q9NZ43)
Sequence of UniProt Q9NZ43 (Q9NZ43 whole entry, looked up): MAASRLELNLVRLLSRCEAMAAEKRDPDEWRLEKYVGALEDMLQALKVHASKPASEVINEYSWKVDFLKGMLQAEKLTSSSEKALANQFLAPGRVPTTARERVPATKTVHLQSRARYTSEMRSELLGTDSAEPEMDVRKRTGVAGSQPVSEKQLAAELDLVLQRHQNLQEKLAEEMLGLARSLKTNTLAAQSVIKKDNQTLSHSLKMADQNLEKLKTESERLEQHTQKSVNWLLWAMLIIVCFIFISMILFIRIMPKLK
inactive: [1] 0.006 | [2] 0.008 | [3] -0.119 | [4] -0.109 | [5] -0.002

USP48 (UniProt Q86UV5)
inactive: [1] -0.104 | [2] -0.028 | [3] -0.029 | [4] 0.098 | [5] -0.187

ZMYM1 (UniProt Q5SVZ6)
Sequence of UniProt Q5SVZ6 (Q5SVZ6 whole entry, looked up): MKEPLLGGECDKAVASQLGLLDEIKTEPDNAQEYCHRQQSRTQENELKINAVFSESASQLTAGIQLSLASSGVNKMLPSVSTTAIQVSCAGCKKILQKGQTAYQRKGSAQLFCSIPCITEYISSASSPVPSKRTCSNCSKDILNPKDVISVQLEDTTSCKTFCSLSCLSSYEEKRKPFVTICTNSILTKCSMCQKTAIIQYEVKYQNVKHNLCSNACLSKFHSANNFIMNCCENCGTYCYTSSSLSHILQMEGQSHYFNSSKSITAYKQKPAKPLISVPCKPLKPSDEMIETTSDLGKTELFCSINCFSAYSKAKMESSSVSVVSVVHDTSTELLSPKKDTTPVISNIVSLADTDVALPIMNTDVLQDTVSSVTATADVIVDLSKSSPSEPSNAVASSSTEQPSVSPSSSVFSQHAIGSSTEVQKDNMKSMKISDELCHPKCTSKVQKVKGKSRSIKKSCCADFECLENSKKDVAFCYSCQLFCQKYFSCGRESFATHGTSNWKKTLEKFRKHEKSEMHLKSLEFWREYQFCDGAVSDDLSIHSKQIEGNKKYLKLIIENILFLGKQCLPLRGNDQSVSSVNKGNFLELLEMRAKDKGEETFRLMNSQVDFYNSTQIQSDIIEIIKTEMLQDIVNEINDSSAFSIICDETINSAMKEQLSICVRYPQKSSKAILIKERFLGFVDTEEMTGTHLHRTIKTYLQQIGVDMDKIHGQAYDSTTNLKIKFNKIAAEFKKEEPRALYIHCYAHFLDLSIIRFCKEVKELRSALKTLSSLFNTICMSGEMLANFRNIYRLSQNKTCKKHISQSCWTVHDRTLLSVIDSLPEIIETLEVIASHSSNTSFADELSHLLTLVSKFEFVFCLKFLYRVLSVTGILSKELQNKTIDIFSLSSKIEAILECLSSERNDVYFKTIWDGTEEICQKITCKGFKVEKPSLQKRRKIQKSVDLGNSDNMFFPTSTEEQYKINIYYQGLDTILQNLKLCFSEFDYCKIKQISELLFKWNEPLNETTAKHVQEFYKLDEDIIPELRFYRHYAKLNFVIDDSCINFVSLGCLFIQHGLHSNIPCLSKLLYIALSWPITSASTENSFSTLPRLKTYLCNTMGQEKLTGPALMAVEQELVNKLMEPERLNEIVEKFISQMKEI
inactive: [1] 0.009 | [2] 0.099 | [3] -0.012 | [4] 0 | [5] -0.2

USP8 (UniProt P40818)
inactive: [1] -0.018 | [2] 0.016 | [3] 0.01 | [4] 0.009 | [5] 0.036

VCPIP1 (UniProt Q96JH7)
inactive: [1] -0.025 | [2] -0.008 | [3] 0.002 | [4] -0.052 | [5] -0.002

VAC14 (UniProt Q08AM6)
inactive: [1] -0.008 | [2] -0.008 | [3] 0.042 | [4] -0.012 | [5] 0.001

UTP3 (UniProt Q9NQZ2)
inactive: [1] -0.009 | [2] -0.035 | [3] 0.076 | [4] -0.158 | [5] 0.018

VAV1 (UniProt P15498)
inactive: [1] -0.025 | [2] 0.001 | [3] -0.011 | [4] -0.017 | [5] -0.068

ZNF845 (UniProt Q96IR2)
inactive: [1] -0.239 | [2] 0.048 | [3] 0.114 | [4] -0.058 | [5] 0.083

VPS18 (UniProt Q9P253)
inactive: [1] -0.014 | [2] 0.013 | [3] 0.032 | [4] 0.067 | [5] 0.012

YWHAQ (UniProt P27348)
inactive: [1] 0.002 | [2] 0.021 | [3] -0.001 | [4] 0.076 | [5] 0.181

ZNF598 isoform 3 (UniProt Q86UK7)
inactive: [1] -0.037 | [2] -0.014 | [3] 0.006 | [4] 0.034 | [5] 0.025

VPS41 (UniProt P49754)
inactive: [1] -0.046 | [2] 0.005 | [3] -0.016 | [4] 0.067 | [5] 0.13

ZFYVE19 (UniProt Q96K21)
inactive: [1] 0.076 | [2] 0.042 | [3] 0.012 | [4] -0.032 | [5] -0.183

VPS4A (UniProt Q9UN37)
inactive: [1] -0.056 | [2] 0.034 | [3] -0.102 | [4] 0.017 | [5] 0.074

ZNF609 (UniProt O15014)
inactive: [1] 0.009 | [2] 0.008 | [3] 0.078 | [4] -0.047 | [5] -0.082

VANGL1 (UniProt Q8TAA9)
inactive: [1] 0.064 | [2] 0.088 | [3] -0.055 | [4] -0.004 | [5] -0.076

VPS28 (UniProt Q9UK41)
inactive: [1] -0.087 | [2] -0.04 | [3] -0.013 | [4] 0.073 | [5] 0

WDR7 (UniProt Q9Y4E6)
inactive: [1] 0.055 | [2] 0.011 | [3] 0.019 | [4] 0.029 | [5] -0.027

ZNF318 (UniProt Q5VUA4)
inactive: [1] -0.017 | [2] 0.133 | [3] 0 | [4] 0.018 | [5] 0.038

WDR91 (UniProt A4D1P6)
inactive: [1] -0.009 | [2] 0.027 | [3] 0.009 | [4] -0.02 | [5] 0.026

WDR62 isoform 4 (UniProt O43379)
inactive: [1] 0.026 | [2] -0.004 | [3] -0.011 | [4] 0.003 | [5] 0.038

UQCRC2 (UniProt P22695)
inactive: [1] 0.003 | [2] 0.037 | [3] -0.007 | [4] 0.006 | [5] -0.015

YRDC (UniProt Q86U90)
inactive: [1] -0.009 | [2] 0.02 | [3] -0.046 | [4] -0.029 | [5] -0.053

ZNF451 (UniProt Q9Y4E5)
Sequence of UniProt Q9Y4E5 (Q9Y4E5 whole entry, looked up): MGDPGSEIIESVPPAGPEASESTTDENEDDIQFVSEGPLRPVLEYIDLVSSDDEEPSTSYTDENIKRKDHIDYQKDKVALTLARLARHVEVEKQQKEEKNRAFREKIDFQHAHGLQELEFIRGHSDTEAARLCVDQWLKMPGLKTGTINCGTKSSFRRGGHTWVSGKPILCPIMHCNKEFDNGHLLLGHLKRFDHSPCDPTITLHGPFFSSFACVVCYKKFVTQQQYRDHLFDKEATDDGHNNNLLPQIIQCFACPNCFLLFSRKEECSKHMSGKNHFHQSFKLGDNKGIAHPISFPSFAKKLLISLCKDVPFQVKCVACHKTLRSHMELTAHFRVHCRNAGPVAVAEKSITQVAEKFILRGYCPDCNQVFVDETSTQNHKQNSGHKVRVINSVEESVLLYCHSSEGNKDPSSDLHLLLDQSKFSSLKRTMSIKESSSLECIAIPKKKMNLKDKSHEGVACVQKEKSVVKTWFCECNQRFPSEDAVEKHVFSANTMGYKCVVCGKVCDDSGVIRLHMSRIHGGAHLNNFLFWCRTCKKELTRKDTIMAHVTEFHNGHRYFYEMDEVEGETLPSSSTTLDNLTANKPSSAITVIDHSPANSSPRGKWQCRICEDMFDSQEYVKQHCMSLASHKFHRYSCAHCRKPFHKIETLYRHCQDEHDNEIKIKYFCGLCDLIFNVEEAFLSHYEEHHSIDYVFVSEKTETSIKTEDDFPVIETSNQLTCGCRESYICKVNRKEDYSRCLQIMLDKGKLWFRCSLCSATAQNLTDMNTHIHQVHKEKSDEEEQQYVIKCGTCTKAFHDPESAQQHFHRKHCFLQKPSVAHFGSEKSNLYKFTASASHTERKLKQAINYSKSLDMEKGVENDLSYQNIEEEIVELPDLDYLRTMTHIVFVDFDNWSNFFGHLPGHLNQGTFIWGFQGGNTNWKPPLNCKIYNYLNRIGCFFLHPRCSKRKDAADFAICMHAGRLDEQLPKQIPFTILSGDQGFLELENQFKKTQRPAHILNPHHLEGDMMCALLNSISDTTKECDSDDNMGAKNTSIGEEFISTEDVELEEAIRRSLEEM
inactive: [1] -0.038 | [2] 0.03 | [3] -0.014 | [4] 0.018 | [5] 0.009

ZMYM4 (UniProt Q5VZL5)
inactive: [1] 0.133 | [2] -0.081 | [3] -0.054 | [4] -0.023 | [5] 0.011

VHL (UniProt P40337)
inactive: [1] 0.165 | [2] 0.004 | [3] -0.029 | [4] -0.178 | [5] 0.08
